RAD52 anneal inh – RAD52 DNA annealing inhibitors, primary screen, biochemical, FRET, single point, set 2 | DNA repair protein RAD52 homolog (Homo sapiens), P43351 | recombinant RAD52 DNA annealing, FRET fluorescence | inhibition, % at 18.7 µM | 360,000 compounds, 0.46% hits;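 active means every replicate showing at least 50% inhibition; inconclusive means mean inhibition at least 50% but not in every replicate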
Target sequence (P43351 whole entry, looked up): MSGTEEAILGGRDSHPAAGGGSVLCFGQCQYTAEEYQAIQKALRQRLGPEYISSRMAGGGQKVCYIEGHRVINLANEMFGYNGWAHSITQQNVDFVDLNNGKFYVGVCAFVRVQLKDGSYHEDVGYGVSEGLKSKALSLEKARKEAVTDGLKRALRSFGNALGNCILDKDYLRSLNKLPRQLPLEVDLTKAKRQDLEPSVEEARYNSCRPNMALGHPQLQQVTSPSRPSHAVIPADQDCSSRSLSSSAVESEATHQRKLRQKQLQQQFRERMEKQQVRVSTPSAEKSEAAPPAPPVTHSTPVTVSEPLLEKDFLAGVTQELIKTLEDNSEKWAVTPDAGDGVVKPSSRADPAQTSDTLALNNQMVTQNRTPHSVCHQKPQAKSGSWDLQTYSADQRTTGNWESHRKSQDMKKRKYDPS
rRNA inh HTS – reduced GFP signal of wild-type E. coli, primary screen, bacterial rRNA inhibitor project, GFP/RFP fluorescence, OD600, single point | E. coli WT GFP vs humanized-ribosome RFP mutants, 24 h; active compounds read low; DMSO median 0, no signal -100 | GFP signal change (wild-type ribosome), % (concentration not given with the values) | 350,000 compounds, 1.6% hits;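 active means significant combined selectivity score with lowered wild-type GFP, culture density cut under 30%, mutant RFP and density less affected; inactive means any of these conditions unmet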
Casp6 inh – human caspase-6 inhibitors, primary screen, biochemical, VEID-R110 fluorescence, single point, set 2; P55212; purified caspase-6, Z-VEID-R110 cleavage fluorescence; inhibition, % at 12.5 µM; 350,000 compounds, 0.53% hits; AID 686996, 2013;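 active means mean inhibition across replicates at least about 35%, with every replicate also reaching that limit, limit read from the data; inconclusive means only one of the two criteria met; inactive means neither criterion met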;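 further: 0% = median of neutral control wells and 100% = no fluorescence left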
NSD2 HMT inh – NSD2 histone methyltransferase inhibitors, primary screen, biochemical, AlphaScreen, single concentration, set 2; Histone-lysine N-methyltransferase NSD2 (Homo sapiens), O96028; NSD2 peptide methylation, 120 min; inhibition, % at 12.5 µM; 310,000 compounds, 0.54% hits; AID 743445, 2014; in the data active means inhibition above about 50%
MLL AF4-AF9 inh – inhibitors of AF4 peptide binding to AF9, primary screen, biochemical, AlphaScreen, biotin-AF4 peptide, FLAG-AF9, single point; inhibition, % at 10 µM; 350,000 compounds, 0.47% hits;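 active means every replicate reaching a set inhibition limit, whatever the replicate mean, cut at about 25% in these data; inconclusive means mean inhibition reaches that limit but some replicates miss it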;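 further: 0% = plate neutral control median and 100% = total signal loss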
RAD52 DNA ctr – DNA-binding compounds via dye displacement, dose response, artefact control for RAD52 inhibitor project, biochemical, fluorescence polarization, cherry-pick; Salmon sperm DNA/acridine orange FP displacement; 1,000 compounds, 8% hits; shares compounds with RAD52 anneal inh; AC50, µM; AID 652128, 2013;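 active means fitted half-maximal concentration for signal loss at or below twice the highest dose tested, in every separate run, actives reach about 64 µM in these data; inconclusive means runs disagree, or flat partial signal loss, or poor fit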
An asterisk follows results filed as active; i = inactive; ? = inconclusive; . = not tested or not shown. Sampled rows, rich in hits. Any-hit rate of the full collection: about 2.5%.

SMILES	RAD52 anneal inh	rRNA inh HTS	Casp6 inh	NSD2 HMT inh	MLL AF4-AF9 inh	RAD52 DNA ctr
C[C@H]1CN([C@@H](C)CO)C(=O)CCCn2cc(nn2)CO[C@H]1CN(C)Cc1ccc2cccnc2c1	-7	-1	-2	.	-2	.
Cc1ccc2sc(N(CCCN(C)C)C(=O)c3ccc(S(=O)(=O)N(C)C4CCCCC4)cc3)nc2c1C	61*	-62	-10	1	12	i
CCOC(=O)c1c(C)n(CC(O)CN(C)C)c2cc(Br)c(OC)cc12 (centres undefined)	85*	12	-11	-1	4	i
COCCNc1nc(NCc2cccc(OC)c2)c2sc(-c3ccccc3)cc2n1	80*	-29	-1	-6	1	i
C[C@@H]1CCCCO[C@@H](CN(C)C(=O)C2CCCCC2)[C@H](C)CN([C@@H](C)CO)C(=O)c2cc(NC(=O)NC3CCCCC3)ccc2O1	-4	.	3	.	2	.
CO[C@H]1CN(C)C(=O)c2cc(NC(=O)Nc3c(C)noc3C)ccc2OC[C@H](C)N(C)C[C@@H]1C	9	0	4	.	1	.
CCOC(=O)CCc1c(C)nc(SCc2ccc(C(=O)O)cc2)c(C#N)c1C	96*	-13	1	-6	-9	i
CN1CCN(c2ccc(Nc3ccnc4cc(Cl)ccc34)cc2)CC1	88*	7	-10	10	15	i
CC[n+]1c(C=C2C=C(C)OC(C)=C2)sc2ccccc21	59*	-38	.	7	0	i
CCCNC1=CC(=O)CC(C)(C)C1	98*	-4	-40	-1	4	i
CC1CCCCN1CCCNC(=O)C1CCN(c2nnc(-n3cccc3)s2)CC1 (centres undefined)	47	12	-125	5	8	.
C[C@H](C(=O)N(C)C[C@H]1OCc2ccccc2-c2ccccc2C(=O)N([C@H](C)CO)C[C@@H]1C)c1ccccc1	.	-2	.	.	.	.
O=c1oc(-c2ccccc2Br)nc2ccccc12	102*	-5	0	-11	-2	i
C[C@@H]1CN([C@H](C)CO)C(=O)c2cccc(NC(=O)C3CCOCC3)c2O[C@@H]1CN(C)S(=O)(=O)c1ccccc1	4	-1	2	.	-1	.
COC(=O)c1sccc1NC(=O)CC1C(=O)NCCN1C(=O)c1ccccc1 (centres undefined)	-24	16	3	-2	-4	.
CCN1CCN(c2cc(C)c3cc(NC(=O)c4cnccn4)ccc3n2)CC1	59*	-1	-12	.	5	i
CN(C)CCNC(=O)c1cccc(-c2cnc3c(NC=O)cc(-c4ccc(F)cc4)cn23)c1	92*	-33	-45	5	13	i
C[C@@H]1CCCCO[C@H](CN(C)C(=O)Nc2cccc3ccccc23)[C@@H](C)CN([C@@H](C)CO)C(=O)c2cc(NS(=O)(=O)c3ccccc3)ccc2O1	11	0	2	.	2	.
CN1CCN(c2nc3cc(C(F)(F)F)ccc3n3cccc23)CC1	67*	.	.	.	14	i
C[C@H]1CN([C@@H](C)CO)C(=O)CCCn2cc(nn2)CO[C@@H]1CN(C)Cc1ccccc1C(F)(F)F	3	0	-1	.	-3	.
CCCNC(=O)C[C@H]1C[C@H]2c3cc(N(C)C)ccc3O[C@H]2[C@@H](CO)O1	-64	2	1	.	0	.
COC(=O)c1ccc(CSc2ncnc3c2sc2nc(N4CCOCC4)c4c(c23)CCCC4)o1	.	.	.	0	.	.
CN(C)CCCNc1nc2cc(-c3ccsc3)sc2c(=O)n1C	52*	16	-17	0	-2	i
COc1ccc(N)cc1NC(=O)CN1CCCC1	79*	9	-45	4	16	i
C=CCNC(=O)[C@@H]1[C@H]2C(=O)O[C@H](c3ccccc3)[C@H](c3ccccc3)N2[C@H](c2ccccc2OCCO)[C@@]12C(=O)N(C(=O)OCCOC)c1ccccc12	11	.	-2	.	-1	.
SMILES	RAD52 anneal inh	rRNA inh HTS	Casp6 inh	NSD2 HMT inh	MLL AF4-AF9 inh	RAD52 DNA ctr
CC(=O)c1ccc(-c2cnc3c(NC=O)cc(-c4ccc(N5CCN(C)CC5)cc4)cn23)cc1	67*	-3	-32	0	12	i
Clc1ccc2[nH]c3c(c2c1)CNCC3	65*	13	-27	-1	-5	i
Cc1ccc(S(=O)(=O)N(C)C[C@H]2Oc3ccc(NS(=O)(=O)c4ccc(F)cc4)cc3CC(=O)N([C@H](C)CO)C[C@H]2C)cc1	-8	5	0	.	-1	.
C[C@@H]1CN([C@@H](C)CO)S(=O)(=O)c2ccc(C#CC(C)(C)O)cc2O[C@H]1CN(C)Cc1ccncc1	-15	-6	3	.	-1	.
NC(=O)c1ccsc1NC(=O)COC(=O)c1ccc(Cl)cc1	-18	2	4	-2	-1	.
Cc1ccc(F)cc1-c1cc2nc(NCCCN(C)C)n(C)c(=O)c2s1	56*	3	0	3	2	i
Cc1ccc(C(=O)N2CCN(Cc3ccccc3)CC2)o1	-24	4	1	.	-1	.
CCOC(=O)c1c(C)[nH]c(C(=O)C(C)Cl)c1C (centres undefined)	-17	5	4	0	2	.
CCN1CCN(c2cc(C)c3cc(NC(=S)NCc4cccs4)ccc3n2)CC1	50*	-7	-11	.	30*	i
COc1ccc2c3c(n(C)c2c1)[C@H](CO)N(C(=O)C1CCCC1)CC31CN(C)C1	7	2	-2	.	5	.
Cc1ccn2c(=O)nc(SCC(=O)N3CCCC3)nc2c1	-13	6	4	4	0	.
CN1CCN(CCCNC(=O)c2ccc(/C=C3\Sc4ccccc4N(Cc4ccccc4F)C3=O)cc2)CC1	90*	-58	-175	7	36*	i
CO[C@@H]1CC[C@H]2CCN(C)C(=O)[C@H](C)CN(C)C(=O)c3cc(C#N)ccc3OC[C@@H]1O2	-7	1	0	.	0	.
COc1ccc([C@@H]2CC=C(C(=O)O)[C@H](c3ccc(C)cc3)N2S(=O)(=O)c2ccc(C)cc2)cc1OC	-7	1	5	.	-6	.
COc1ccc(CCNC(=O)c2cc3c(=O)n4ccccc4nc3n(CCCN3CCOCC3)c2=N)cc1OC	54*	17	-11	11	4	i
Cn1cc(/C=N/NC(=O)c2cc3cc(Br)ccc3o2)c2ccccc21	-6	1	4	22	.	.
Cc1ccc(C)n1-c1nnc(N2CCC(C(=O)NCCCN3CCN(C)CC3)CC2)s1	70*	10	-183	.	16	i
COc1ccc(S(=O)(=O)Nc2ccc3c(c2)C(=O)N([C@@H](C)CO)C[C@H](C)[C@H](CN(C)C(=O)CCC(F)(F)F)OCCCC[C@@H](C)O3)cc1	12	1	0	.	0	.

Compound activity deposited in PubChem BioAssay by Broad Institute.
